GLD-1 RNA inh: GLD-1/TGE RNA complex disruptors, primary screen, biochemical, fluorescence polarization | Female germline-specific tumor suppressor gld-1 (Caenorhabditis elegans), Q17339 | purified GLD-1 + fluorescein TGE RNA | inhibition, % at 5.96 µM | 320,000 tested, 0.44% active;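 active means percent inhibition above a per-plate cutoff, the plate mean of test compounds plus 3 SD, cut at about 30% in these data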;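 further: 0% = DMSO wells with GLD-1 and probe and 100% = wells lacking GLD-1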
MEX-5 binding: MEX-5 zinc finger RNA-binding disruptors – biochemical, C. elegans, fluorescence polarization, MLPCN library, primary screen; MEX-5/FITC-TCR2 RNA binding; stronger effect = lower value; activity score (negative = inhibition of binding), % at 10 µM; 300,000 tested, 0.38% active; AID 1832, 2009;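 active means inhibition past about -25% in most replicates, and total fluorescence under double the plate's negative control median, limit read from the data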;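 further: 0% = DMSO and -100% = 5 µM competing unlabeled TCR2 RNA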
MCL1 BIM primary: inhibitors of MCL1 binding to BIM-BH3, primary screen, biochemical, fluorescence polarization. Induced myeloid leukemia cell differentiation protein Mcl-1 (Homo sapiens), Q07820. inhibition, % at 10.9 µM. 320,000 tested, 0.68% active. GST-MCL1 / FITC-Bim-BH3 fluorescence polarization. AID 2057, 2009;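 active means inhibition above the mean inhibition of all tested compounds plus 3 SD, set per campaign, cut at about 40% in these data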;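 further: 0% = DMSO wells and 100% = unlabeled Bim-BH3 peptide control; higher means more loss of mP so more displacement of Bim peptide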
LANA-H2A inh: blockers of LANA interaction with H2A/H2B – biochemical, FP readout, HTS, primary screen. 320,000 tested, 0.6% active. Protein LANA1 (Human herpesvirus 8 type P (isolate GK18)), Q9QR71. AID 2629, 2010. inhibition, % (concentration not given with the values). cell-free LANA-H2A/H2B peptide, fluorescence polarization; in the data active means inhibition mostly above about 10%, no sharp cut-off; inactive means mostly below about 6.7%
Target sequence (Q9QR71 whole entry, looked up): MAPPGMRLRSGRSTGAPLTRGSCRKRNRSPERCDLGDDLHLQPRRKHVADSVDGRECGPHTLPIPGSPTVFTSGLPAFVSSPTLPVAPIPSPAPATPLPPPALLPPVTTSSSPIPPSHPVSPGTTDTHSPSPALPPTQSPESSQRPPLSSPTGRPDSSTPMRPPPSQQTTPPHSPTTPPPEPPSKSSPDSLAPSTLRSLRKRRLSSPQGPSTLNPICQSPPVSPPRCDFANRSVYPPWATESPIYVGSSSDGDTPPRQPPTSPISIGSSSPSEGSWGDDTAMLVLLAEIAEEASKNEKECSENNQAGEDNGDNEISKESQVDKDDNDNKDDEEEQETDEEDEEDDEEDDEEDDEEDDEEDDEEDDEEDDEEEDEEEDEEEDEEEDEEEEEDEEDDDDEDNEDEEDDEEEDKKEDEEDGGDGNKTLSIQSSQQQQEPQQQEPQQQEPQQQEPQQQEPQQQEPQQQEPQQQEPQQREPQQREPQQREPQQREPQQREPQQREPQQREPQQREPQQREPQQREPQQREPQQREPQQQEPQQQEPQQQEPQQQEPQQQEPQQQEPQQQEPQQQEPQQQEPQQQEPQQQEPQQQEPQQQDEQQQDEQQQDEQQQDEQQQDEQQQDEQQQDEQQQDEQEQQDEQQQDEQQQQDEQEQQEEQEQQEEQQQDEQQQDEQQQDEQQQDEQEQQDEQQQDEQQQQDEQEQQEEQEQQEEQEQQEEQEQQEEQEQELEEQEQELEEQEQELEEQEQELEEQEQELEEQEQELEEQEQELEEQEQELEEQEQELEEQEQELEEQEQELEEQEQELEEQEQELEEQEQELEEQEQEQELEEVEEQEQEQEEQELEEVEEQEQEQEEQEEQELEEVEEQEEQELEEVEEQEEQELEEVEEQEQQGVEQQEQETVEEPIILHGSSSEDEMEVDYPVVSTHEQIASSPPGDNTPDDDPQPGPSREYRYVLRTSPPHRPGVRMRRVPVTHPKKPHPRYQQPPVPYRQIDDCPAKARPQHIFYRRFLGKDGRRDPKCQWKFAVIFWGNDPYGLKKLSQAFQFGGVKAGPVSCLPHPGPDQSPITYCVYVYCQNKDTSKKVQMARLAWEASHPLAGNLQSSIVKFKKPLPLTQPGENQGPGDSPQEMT
Bcl-xL primary: inhibitors of human Bcl-xL, primary screen, biochemical, fluorescence polarization, HTS. GST-Bcl-xL / FITC-Bim BH3 peptide fluorescence polarization. 320,000 tested, 0.7% active. AID 2129, 2009. inhibition, % at 10.9 µM;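 active means inhibition above the mean of all tested compounds plus 3 SD, cutoff set per campaign, cut at about 30% in these data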;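 further: 0% = DMSO wells and 100% = unlabeled Bim-BH3 peptide competitor; inhibitors lower millipolarization by displacing the labeled peptide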
CR mimetic SO: reduction of superoxide in aged yeast, primary screen, HTS | AID 2690, 2010 | S. cerevisiae aged cells, superoxide DHE fluorescence; stronger effect = lower value | 330,000 tested, 0.18% active | superoxide response (% of plate mean), % at 10 µM;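 active means superoxide response under a set limit, about three screen SD below normal, cut at about 65% in these data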;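 further: yeast aged for seven days with compound at 30 °C before DHE staining; 100% = average MFI of all compound-treated wells on the plate with controls excluded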
The depositor's hits bear a star; / = not tested or not shown; + = active, no number; ! = repeats disagree. In the library only some 1.9% were active in any assay of this set; here they are far more common.

SMILES	GLD-1 RNA inh	MEX-5 binding	MCL1 BIM primary	LANA-H2A inh	Bcl-xL primary	CR mimetic SO
N#CC1=C(N)C(C#N)(C#N)[C@H](c2ccncc2)[C@H]2CN(C(=O)OCc3ccccc3)CC=C12	9	-3	8	0	16	99
COCCC(=O)N1CCC(Oc2ccc(C(=O)N3CCCC(CCCO)C3)cc2)CC1 (stereo unspecified)	-3	0	-3	18*	-1	105
CCOc1ccc(/C=C/C2=Cc3c(sc(NC(=O)CSc4n[nH]c(N)n4)c3C#N)C(C)(C)C2)cc1	31*	1	-55	-5	-14	111
O=c1[nH][nH]c2cc(=O)n(-c3ccc(Cl)cc3)nc12	2	-32*	23	3	20	93
C/C(=N\Nc1nncc2ccccc12)c1ccc(O)cc1	8	0	-4	12*	-4	136
CCOCCCn1c(SCC(=O)Nc2ccccc2OC)nc2ccccc2c1=O	4	-2	-4	3	4	95
C[C@H](CO)N1C[C@H](C)[C@@H](CN(C)S(=O)(=O)c2ccccc2)Oc2ccc(NC(=O)CCC(F)(F)F)cc2C1=O	-1	/	/	28*	/	87
COc1ccc(CNC(=O)COC(=O)CN2C(=O)C3CC=CCC3C2=O)cc1 (stereo unspecified)	6	/	/	9	/	92
CC1(OC(=O)C2CCCC2)C(=O)C=C2C=C3CCCCN3C=C2C1=O (stereo unspecified)	18	-8	47*	2	32*	104
O=C(Nc1ccccc1C(=O)N/N=C/c1ccco1)c1ccc(Cl)cc1	-18	3	-22	+	-12	91
CCC(C)N1CCC(Oc2ccc(C(=O)NCc3ccccn3)cc2)CC1 (stereo unspecified)	5	-12	8	175*	8	93
O=C(O)CSCCC(=O)Nc1ccc(F)cc1	0	1	6	28*	3	88
Cc1onc(-c2c(F)cccc2Cl)c1C(=O)N1CCc2ccccc21	4	-1	-1	66*	-4	118
CC(C(=O)Nc1ccc(F)c(F)c1F)N(C)CCOc1ccccc1 (stereo unspecified)	-1	0	8	11*	1	111
CCOCCCNc1nc2nc3ccc(C)cn3c(=O)c2cc1C(=O)NCC1CCCO1 (stereo unspecified)	-1	-34*	2	1	8	117
C[C@H](CO)N1C[C@H](C)[C@@H](CN(C)C(=O)Nc2ccc(C(F)(F)F)cc2)Oc2c(NC(=O)Cc3ccccc3)cccc2C1=O	5	/	/	1	/	106
O=S(=O)(/N=C(/c1ccc(F)cc1)N1CCCCC1)c1ccc(Cl)cc1	6	2	3	1	7	107
COc1cccc(CNC(=O)CC(NC(=O)c2ccccc2)c2ccccc2)c1 (stereo unspecified)	1	2	-2	32*	4	86
COc1ccc(C2(C(=O)NCc3ccco3)CCCC2)cc1OC	0	0	0	1	1	101
O=C(CCCN1C(=O)/C(=C/c2cccc(Br)c2)SC1=S)Nc1cccnc1	-7	-1	11	2	0	105
COCCn1c(Cc2ccccc2)nnc1SCC(=O)N1CCOCC1	6	0	-3	3	-5	113
COc1ccc(CNC(=O)CN2C(=O)c3ccc([N+](=O)[O-])cc3C2=O)cc1	0	1	-11	23*	-4	104
N#CCCn1cnc2c(=S)nc[nH]c21	-4	2	9	9.9*	7	112
NC(=O)/C(=C\c1ccco1)NC(=O)c1ccc(Br)o1	19	-6	42*	2	37*	108
Cc1cc(Oc2ccc(C)c(Cl)c2)nc(SCC(=O)c2ccccc2)n1	5	0	-1	16*	2	72
SMILES	GLD-1 RNA inh	MEX-5 binding	MCL1 BIM primary	LANA-H2A inh	Bcl-xL primary	CR mimetic SO
Cc1cc(C)n2nc(SCC(=O)NC(=O)c3ccccc3Cl)nc2n1	1	/	4	1	7	105
C[C@H](NC(=O)C1CC(=O)N(c2ccc3c(c2)OCO3)C1)C(=O)NC1CCCC1 (stereo partly specified)	-3	-2	1	0	5	113
COc1cccc(N=C2NC(=O)/C(=C/c3cc([N+](=O)[O-])ccc3O)S2)c1	-8	-2	-55	-5	-19	97
CCN1CCN(Cc2ccc(NC(=O)c3ccc(C)c(/C=C/c4cnc(Nc5cc(N6CCNCC6)nc(C)n5)cn4)c3)cc2C(F)(F)F)CC1	-148	27	17	-11	38*	101
CSCCC(NC(=O)c1ccccc1)C(=O)OCC(=O)NCc1ccco1 (stereo unspecified)	5	/	/	-6	/	84
CCN(CC)c1ccc2cc(C#N)c(=O)oc2c1	-39	-57*	-25	-11	-12	113
COc1ccc(CCNC(=O)C(=O)NCC2OCCN2S(=O)(=O)c2ccccc2)cc1 (stereo unspecified)	-2	-2	2	2	0	111
O=C1CCCC/C=C\C[C@H](CC(=O)N(CCO)Cc2ccccc2)C(=O)N2CCC[C@@H]2CO1	3	/	/	5	/	100
CC[C@H](C)/C=C/C1=CC2=C(Cl)C(=O)[C@@]3(C)OC(=O)C(C(=O)[C@H](C)[C@@H](C)O)=C3C2=CO1	19	-19	38	-3	32*	107
CCCCn1c(=O)c(Cc2ccccc2)c(O)c2ccccc21	1	-3	0	5	2	86
Cc1nonc1OCCN1CCN(c2ccccc2[N+](=O)[O-])CC1	5	0	4	23*	0	94
Cc1nc2c3ccccc3nc(NNC(=O)CCC(=O)NC(C)C)n2n1	1	-42*	5	-6	5	97
Cc1cccnc1NC(=O)C1CCC1	1	2	12	5	8	108
CCc1c(C)nc(SCC(N)=O)c(C#N)c1C	0	1	4	-6	2	102
COc1ccccc1N(CC(=O)Nc1cc(C)on1)S(=O)(=O)c1cccc(C(F)(F)F)c1	1	/	2	-1	4	103
O=[N+]([O-])c1ccc(N/N=C/c2ccc[nH]2)cc1	-11	/	-89	+	-45	84
CCN(CC)CCCNc1cc(C(F)(F)F)c(C#N)c2nc3ccccc3n12	20	-9	42*	7	38*	83
COc1ccc(C2=CC(=O)C=CC2=O)cc1	/	1	/	-10	/	/
Cc1ccccc1-c1nnc(SCC(=O)Nc2ccc3c(c2)OCCO3)n1N	0	3	3	-2	5	83
CCn1c2ccccc2c2cc(NC(=O)c3cccc([N+](=O)[O-])c3)ccc21	6	-2	1	79*	5	127
Nc1ccc(N(CCO)CCO)cc1	22	-28*	43*	6	42*	111
O=C(O)Cc1ccc2ccc3ccccc3c2c1	-1	-1	-3	-5	2	112

Bioassay records: PubChem, several laboratories
